Here are results for 26 compounds from PubChem BioAssay AID1434 (Sanford-Burnham Center for Chemical Genomics, 2008).

This test deals with Runt-related transcription factor 1 (Homo sapiens) + Core-binding factor subunit beta (Homo sapiens) (UniProt Q01196+Q13951). Put plainly: disruptors of Runt domain/CBFb-SMMHC interaction – biochemical, FRET, Cerulean-Runt, Venus-CBFb-SMMHC, uHTS, primary screen (AID 1434).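 Note: 0% = DMSO wells and 100% = wells with excess untagged CBFb-SMMHC; inhibitors lower the FRET ratio by blocking Runt binding to CBFb-SMMHC.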 Particulars: Cerulean-Runt/Venus-CBFb-SMMHC FRET ratio 530/480, 1 h, at 20 µM, stronger effect = higher value.

Screen size: about 220,000 compounds; about 1,600 (0.73%) were called active.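 Rule for the calls: active = mean inhibition across duplicate retests at 20 µM reaching about 50% (limit read from the data); inactive = the rest, inconclusive results apart.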 Many of the other results were omitted from the sample, so actives are more common in it than they were.

Runt-related transcription factor 1 (Homo sapiens) + Core-binding factor subunit beta (Homo sapiens), sequence (Q01196 whole entry, looked up, the tested form may be a part): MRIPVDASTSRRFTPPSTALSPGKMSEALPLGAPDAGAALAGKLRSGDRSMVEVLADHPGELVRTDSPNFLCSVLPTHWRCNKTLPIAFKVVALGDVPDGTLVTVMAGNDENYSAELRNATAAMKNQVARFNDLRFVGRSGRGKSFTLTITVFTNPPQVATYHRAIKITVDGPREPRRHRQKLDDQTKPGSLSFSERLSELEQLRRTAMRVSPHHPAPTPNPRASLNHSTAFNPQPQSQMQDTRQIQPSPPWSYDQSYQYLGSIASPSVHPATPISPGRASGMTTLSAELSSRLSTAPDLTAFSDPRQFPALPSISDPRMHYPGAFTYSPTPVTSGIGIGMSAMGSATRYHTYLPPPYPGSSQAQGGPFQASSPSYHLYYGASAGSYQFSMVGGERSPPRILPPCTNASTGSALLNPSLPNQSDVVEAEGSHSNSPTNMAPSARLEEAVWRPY
Runt-related transcription factor 1 (Homo sapiens) + Core-binding factor subunit beta (Homo sapiens), sequence (Q13951 whole entry, looked up, the tested form may be a part): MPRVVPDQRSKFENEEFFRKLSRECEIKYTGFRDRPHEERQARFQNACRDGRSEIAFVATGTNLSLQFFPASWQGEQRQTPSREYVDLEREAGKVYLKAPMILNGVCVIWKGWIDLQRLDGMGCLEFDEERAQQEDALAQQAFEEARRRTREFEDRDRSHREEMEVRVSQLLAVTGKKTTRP

Turning to `COc1ccc(-c2cc(-c3ccc(N)cc3)nc(N)c2C#N)cc1OC`, the inhibition was 52.8% (inactive). Where the note is “retest duplicate average”, the inhibition turned out to be 46.8%. In the case of `COc1ccc2c(c1)CCc1c(C(=O)N3CCCC3)noc1-2`, the inhibition is -2.4% (inactive). As to `CC(C)(C)c1ccc(/C=C2\Oc3c(ccc(O)c3CN3CCN(CCO)CC3)C2=O)cc1`, the inhibition was 90.1% (active). The inhibition (retest duplicate average) came to 70.6%. Take `N#Cc1ccc(Oc2ccc(C(F)(F)F)cc2NC(=O)c2ccc(F)cc2)cc1`: the inhibition was -0.8% (inactive). Regarding `O=C(NCCN1CCOCC1)c1ccc2c(c1)ncn2C1CCCC1`, the inhibition is 0.2% (inactive). As for `CCC(C)(C)n1nnnc1C(c1cccs1)N1CCN(c2nc3ccccc3s2)CC1` (configuration not stated), the inhibition was -1% (inactive).

Turning to `CCOC(=O)c1oc2c(CN3CCN(CCO)CC3)c(O)c(CC)cc2c(=O)c1-c1nc2ccccc2s1`, the inhibition was 47.8% (inactive). The same measure, in the same setting: to `CCOC(=O)c1c(NC(=O)NC(C)(C)C)sc2c1CCN(C)C2` belongs 10.7% (inactive). In the case of `CC(C)NC(=O)C(=O)NCCCOC(C)C`, the inhibition was -0.3% (inactive). `COc1ccc(CCNC(=O)Cn2c(=O)n(CC3CCCO3)c(=O)c3ccccc32)cc1OC` (configuration not stated): the inhibition was -0.7% (inactive). On to `CC(C)(C)c1cc(C(=O)N/N=C/c2ccc([N+](=O)[O-])s2)n[nH]1`, for which the inhibition was -11.1% (inactive). For the compound `CNc1[nH]ncc1[N+](=O)[O-]`, the inhibition was 7.1% (inactive). Turning to `O=C(COc1cccc(F)c1)Oc1ccc(C(=O)c2ccccc2)cc1`, the inhibition was 0.2% (inactive).

In the case of `COCC(C)OC(=O)c1c(N)n(CCCN2CCOCC2)c2nc3ccccc3nc12` (configuration not stated), the inhibition is 109% (active). The inhibition (retest duplicate average) came out at 129%. In the case of `COc1ccc(C2CC(c3cccs3)=NN2c2ccccc2)cc1` (configuration not stated), the inhibition was 91% (active). Further, the inhibition (retest duplicate average) amounted to 53.7%. With `Cc1ccc(S(=O)(=O)NCCc2nnc3ccc(SCc4cccnc4)nn23)cc1`, the inhibition is -6.7% (inactive). Take `COc1cccc(C(=O)Nc2ccc(N3CCCC3)cc2)c1`: the inhibition is 5.7% (inactive). For the compound `Cc1cc(C)c(C#N)c(SCc2[nH]nc3c2C(c2ccccc2)C(C#N)=C(N)O3)n1` (configuration not stated), the inhibition was -0.2% (inactive). Take `Cc1ccc(S(=O)(=O)c2c(N)n(C)c3nc4ccccc4nc23)cc1`: the inhibition was 22% (inactive).

For `CCOC(=O)Cc1csc(SCc2cc(=O)oc3cc(O)ccc23)n1`, the inhibition is 121% (active). Moreover, under “retest duplicate average”, the inhibition was 114%.

Take `NC(=O)c1c(Nc2nc3c(F)cccc3s2)sc2c1CCCC2`: the inhibition is 104% (active). Under “retest duplicate average”, the inhibition amounted to 175%.

Turning to `CN(C)c1ccnc2sc(C(=O)c3ccccc3)c(N)c12`, the inhibition was 39.2% (inactive). Turning to `Cc1cccc(-n2ncc(C#N)c2-n2cccc2)c1`, the inhibition was -1.3% (inactive). For the compound `CCCCCCCC[n+]1cccc(C(=O)N2c3c(nc(N)[nH]c3=O)NC(C)C2C)c1` (configuration not stated), the inhibition was 3.4% (inactive). For the compound `Cc1onc(-c2c(Cl)cccc2Cl)c1C(=O)NNC(=O)c1c(-c2c(Cl)cccc2Cl)noc1C`, the inhibition is -0.1% (inactive).

As for `CCOC(=O)N1CC=C2C(C#N)=C(N)C(C#N)(C#N)[C@H](c3cccs3)[C@H]2C1`, the inhibition is -18.3% (inactive).
